A selection: hits, their analogues and other compounds. The true share with any hit is near 2.9%.
p53null 32C tox = qHTS Screen for Compounds that Selectively Target Cancer Cells with p53 Mutations: Cytotoxicity of p53 Null Cells at the Permissive Temperature; AID 903, 2007; Potency, µM (series often up to 46.1 µM), hits mostly cytotoxic; H1299-neo p53 null cells, ATP luminescence, 24 h, 32C; 55,000 compounds, 0.62% hits; note: nearly all actives have a fitted effect of over 55% in size
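H1299-neo, 600 cells/well; overnight 37C; cpd up to 46 uM, 24 h at 32C; ATPlite luminescence after 20 min RT; normalized to DMSO (0%) and tamoxifen 100 uM (100% kill); Hill-fit AC50.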
FH mod = Identification of activators of human fumarate hydratase by quantitative high-throughput screening; 54,000 compounds, 0.22% hits; Potency, µM (highest dose often 79.9 µM), hits mostly inhibitors; FH coupled MDH/diaphorase resazurin fluorescence, 15 min; note: the screen sought activators but most active calls are inhibition curves; nearly all actives have a fitted effect of over 45% in size
Target sequence (P07954 whole entry, looked up): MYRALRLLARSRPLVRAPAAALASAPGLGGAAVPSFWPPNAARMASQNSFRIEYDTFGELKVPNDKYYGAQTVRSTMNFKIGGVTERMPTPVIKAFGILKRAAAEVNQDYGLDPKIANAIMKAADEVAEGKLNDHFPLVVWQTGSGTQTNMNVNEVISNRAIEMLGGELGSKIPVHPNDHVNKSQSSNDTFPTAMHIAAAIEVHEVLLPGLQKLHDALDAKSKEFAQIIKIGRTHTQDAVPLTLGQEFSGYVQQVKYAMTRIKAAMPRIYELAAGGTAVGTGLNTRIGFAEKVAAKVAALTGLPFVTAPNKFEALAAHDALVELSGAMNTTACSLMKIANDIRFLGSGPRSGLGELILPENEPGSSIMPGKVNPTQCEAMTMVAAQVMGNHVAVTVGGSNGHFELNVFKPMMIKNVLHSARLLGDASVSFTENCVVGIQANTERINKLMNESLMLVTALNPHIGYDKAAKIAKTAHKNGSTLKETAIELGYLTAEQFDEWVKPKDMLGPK
p53null 39C tox = qHTS Screen for Compounds that Selectively Target Cancer Cells with p53 Mutations: Cytotoxicity of p53 Null Cells at the Nonpermissive Temperature | H1299 p53-null (neo) cells, 39C, ATPlite viability, 24 h | Potency, µM (doses to about 46.1 µM), most hits filed as cytotoxic | 55,000 compounds, 0.97% hits; note: nearly all actives have a fitted effect of over 50% in size
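Cells seeded at 600/well, 37C overnight. Compound added (up to 46 uM), plates shifted to 39C for 24 hr. ATPlite added, luminescence read after 20 min at room temperature.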
DRV1 agonist = qHTS for Agonists of Human Resolvin D1 Receptor DRV1. Probable G-protein coupled receptor 32 (Homo sapiens), O75388. CHO-K1 GPR32 beta-arrestin PathHunter luminescence, 90 min; zero percent set by DMSO-only wells. activation, % at 76.9 µM. 48,000 compounds, 2.5% hits. AID 1346428, 2018;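 active = activation of at least 60% and not above a set upper limit, about 1 call in 100 departs from these limits; inconclusive = activation of 40% to 60%, or above that upper limit; inactive = activation under 40%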
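Using DMSO wells as EC0, agonist-induced signal was taken as chemiluminescence from beta-Gal reconstituted upon beta-arrestin recruitment to GPR32 in CHO-K1 cells after 90 min compound treatment.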
Hits are given with their value; - = inactive; ? = inconclusive; . = no result shown; [ ] = remark or other dose. Unless noted, calls come from the whole dose curve; as a rule, active = well fitted curve in the direction sought with a large enough effect; inconclusive = small, poorly fitted or top-dose-only effect, or another doubt; inactive = no such curve, though single readings can be large; an effect the other way counts as inactive or inconclusive.

SMILES | p53null 32C tox | FH mod | p53null 39C tox | DRV1 agonist
COc1ccc(-c2csc(=Nc3ccccc3)n2CCO)cc1F | - | - | - | 96.3
COc1ccc(Nc2nc3ccccc3nc2NS(=O)(=O)c2ccc(Cl)cc2)cc1OC | - | - | ? | 117.8
Cc1nc2c(C(=O)NCCc3ccc(Cl)cc3)c[nH]n2c(=O)c1Cc1ccc(Cl)cc1 | ? | ? | 20µM | -
COc1cc(NC(=O)c2cc(-c3cccc(OC)c3)n[nH]2)cc(OC)c1 | - | ? | ? | 81.5
Cc1ccc(C(=O)COC(=O)CCC(=O)Nc2ccc(Oc3ccccc3)cc2)cc1C | - | - | - | -
COc1ccccc1Nc1cc(C)nc2nc(-c3ccccc3)nn12 | - | - | - | -
COc1ccccc1NC(=O)CC1Sc2ccc(C(F)(F)F)cc2NC1=O (stereo unspecified) | - | - | - | 64
Cc1nc(-c2ccc(F)cc2)sc1CCNC(=O)c1ccco1 | - | - | - | -
CCCCc1ccc(NC(=O)c2cc3c(=O)n4ccccc4nc3s2)cc1 | - | - | - | -
CCCOC(=O)c1cccc(Nc2nc(C(=O)OCC)nc3ccccc23)c1 | - | ? | ? | 92.6
C[C@@H]1O[C@@H](O[C@@H]2[C@@H](O)[C@H](O[C@@H]3[C@@H](O)[C@@H](O)[C@H](O[C@H]4[C@H](OC(=O)[C@]56CCC(C)(C)C[C@H]5C5=CCC7[C@@]8(C)C[C@H](O)[C@H](O[C@@H]9O[C@H](C(=O)O)[C@@H](O)[C@H](O)[C@H]9O)[C@@](C)(CO)C8[C@H](O)C[C@@]7(C)[C@]5(C)C[C@H]6O)O[C@@H](CO)[C@@H]4O)O[C@H]3C)OC[C@H]2O)[C@H](O)[C@H](O)[C@H]1O (stereo partly specified) | . | -[13.5 µM] | . | .
Cc1cc(C)c(NC(=O)C2CCN(c3nc4ccccc4n4cccc34)CC2)c(C)c1 | - | - | ? | -
COc1ccc(NC(=O)CCc2c(C)nn(-c3ccc(N4CCCCC4)nn3)c2C)cc1Cl | 10µM | . | ? | -
Cc1ccccc1Nc1c(-c2ccc(N3CCOCC3)cc2)nc2ncccn12 | 13µM | - | 13µM | -
C[C@H]1CCN2C[C@]34C[C@@]5(C(=O)Nc6c5ccc5c6OC=CC(C)(C)O5)C(C)(C)C3C[C@]12C(=O)N4C (stereo partly specified) | . | - | . | .
CCC(C(=O)NC1CCCCC1)n1c(SCc2cccc(C)c2)nc2ccncc21 (stereo unspecified) | 13µM | - | 7.9µM | -
CCOC(=O)c1[nH]c(C)c(C(=O)Nc2ccccc2F)c1C | - | . | - | .
CCOC(=O)c1cnc2ccc(-c3cncc(NS(=O)(=O)c4ccccc4)c3)cn12 | . | - | . | .
CCCN(CCC)CCNC(=O)c1cc(-c2ccc(Br)s2)nc2ccccc12 | - | - | - | -
COC(=O)c1c(SCC(=O)Nc2ccccc2OC)[nH]c2ccccc2c1=O | ? | - | 7.94µM | -
Nc1ncnc2c1ncn2[C@@H]1O[C@H](COP(=O)(O)OP(=O)(O)OP(=O)(O)OP(=O)(O)OC[C@@H]2O[C@H](n3cnc4c(N)ncnc43)[C@@H](O)C2O)C(O)[C@H]1O (stereo partly specified) | . | - | . | .
CCCOc1ccc(C(=O)Nc2cccc(-c3nc4ccccc4[nH]3)c2)cc1 | - | - | ? | 82.5
CC(CNS(=O)(=O)C(C)C)c1ccc(-c2ccc(C#N)cc2)cc1 (stereo unspecified) | . | - | . | .
COc1ccc(NC(=O)CN2C(=O)C(C)(C)c3ccccc32)cc1Cl | - | - | - | 103.0
CCOc1cccc(C(=O)Nc2ccc3oc(-c4ccncc4)nc3c2)c1 | - | - | - | ?
SMILES | p53null 32C tox | FH mod | p53null 39C tox | DRV1 agonist
CC1CCC23COC(=O)C2=CC(O)CC3C1(C)CCC1=CC(O)OC1=O (stereo unspecified) | . | - | . | .
O=C(CCN1CCN(CCO)CC1)N1c2ccccc2Sc2ccc(C(F)(F)F)cc21 | . | - | . | -
CCOC(=O)c1ccc(NC(=O)CN2C(=O)C(C)(C)c3ccccc32)cc1 | ? | - | - | 109.3
CN(CCCN1c2ccccc2CCc2ccccc21)CC(=O)c1ccc(Cl)cc1 | . | - | . | 108.9
NC(=O)C(O[C@@H]1O[C@H](CO[C@@H]2O[C@H](CO)[C@@H](O)[C@H](O)[C@H]2O)[C@@H](O)[C@H](O)[C@H]1O)c1ccccc1 (stereo partly specified) | . | - | . | .
Cc1ccc(S(=O)(=O)N2CCC(n3c(C)nc4cccnc43)CC2)c(C)c1 | - | - | - | ?
COc1cccc(CNc2nc3ccccc3n2CCN2CCCCC2)c1OC | - | . | - | .
C=C1CCC2C(C)(C)CC(=O)CC2(C)C1CCC(C)CCOC(C)=O (stereo unspecified) | . | - | . | .
COCc1nn2cc(-c3ccc(C)cc3)nc2s1 | 10µM | - | 10µM | -
O=C1c2c(O[C@@H]3O[C@H](CO)[C@@H](O)[C@H](O)[C@H]3O)cc(O)cc2OC1(O)Cc1ccc(O)cc1 (stereo partly specified) | . | - | . | .
COC(=O)c1c(SCC(=O)Nc2cc(OC)cc(OC)c2)[nH]c2ccc(C)cc2c1=O | ? | ? | 3.16µM | -
CC(C)C(=O)Nc1cccc(C(F)(F)F)c1 | . | - | . | 60.7
Cc1ccc(S(=O)(=O)Nc2cccc(-c3ccc(N4CCCCC4)nn3)c2)s1 | 12.6µM | ? | 12.6µM | -
COc1cccc(C(=O)NCCc2csc(-c3cccc(F)c3)n2)c1OC | - | - | - | ?
CC1CCN(c2ccc(-c3cccc(NS(=O)(=O)c4cccs4)c3)nn2)CC1 | 7.9µM | . | 10µM | -
COc1cc(Cl)c(C)cc1NC(=O)C1CCN(c2nc3ccccc3n3cccc23)CC1 | ? | - | 32µM | -
CC(=O)Nc1cccc(-c2csc(Nc3ccc(C)cn3)n2)c1 | 11µM | . | . | .
COc1cc(-c2nc3ccc(Cl)cn3c2Nc2ccc3c(c2)OCO3)ccc1O | - | ? | - | -
Cc1ccc(-c2csc(=Nc3ccccc3)n2Cc2ccc3c(c2)OCO3)cc1 | - | - | - | -
COc1ccc2nc(-c3ccc(N)cc3)[nH]c2c1 | 12.6µM | . | ? | .
COc1ccc(OC)c(CNC(=O)Nc2cn(CC(C)C)c(=O)c3ccccc23)c1 | - | 32µM[activator] | - | -
CC(O)c1nc2ccccc2n1CCOc1ccccc1 (stereo unspecified) | - | . | - | .
Cc1ccc(CSc2nc3cccnc3n2Cc2ccc(C(=O)NCc3cccs3)cc2)cc1 | ? | - | 16µM | -
COc1ccc2c(c1)OC[C@]1(O)c3cc4c(cc3O[C@H]21)OCO4 | . | - | . | .
Cn1nnnc1SCCNCc1cc(Br)ccc1OCc1ccccc1Cl | - | ? | - | 75.1

From PubChem
